AC50 and outcome data for 9 compounds are collected here from PubChem BioAssay (EPA / NIEHS).

Read-out in experiment [1]: Monokine induced gamma interferon (MIG), CXCL9 (gene 4283)
Put plainly: BSK_SAg_MIG: BioMAP Diversity Plus: SAg Assay for Monokine induced gamma interferon (MIG) Biomarker Activity (AID 2283092). The conditions noted are these: primary human HUVEC with PBMC; actives raise or lower the signal. The method, boiled down:
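HUVEC plus human PBMC co-culture, chemicals dosed and MIG (CXCL9) quantified by ELISA at 24 h. Bidirectional curve fitting against DMSO as negative control and baseline, so both gain and loss of signal count as activity.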

Experiment [2] in a line: BSK_SAg_PBMCCytotoxicity: PBMC Cytotoxicity Assessment in the BioMAP Diversity Plus: SAg Assay (AID 2283093).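 For AC50: PBMC superantigen activated with SEB plus TSST-1 one hour after compound addition.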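 Note: PBMC viability measured as Alamar Blue reduction fluorescence at 546/580 nm; fitted both ways against DMSO so a hit may be loss or gain of signal.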 The conditions noted are these: primary human HUVEC with PBMC. The method, boiled down: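 Human umbilical vein endothelial cells co-cultured with PBMC; PBMC (75,000/well) pre-treated with compound 1 h, then activated with SEB and TSST-1 (20 ng/mL final each) for 90 h. Alamar Blue added 6 h, fluorescence 546/580 nm; bidirectional fit versus DMSO.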

Read-out in experiment [3]: Interleukin-8 (IL8), CXCL8 (gene 3576)
Description: BSK_SAg_IL8: BioMAP Diversity Plus: SAg Assay for Interleukin-8 (IL8) Biomarker Activity (AID 2283094). The conditions noted are these: primary human HUVEC with PBMC; actives raise or lower the signal. The procedure, abridged: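 In this co-culture of human umbilical vein endothelium with peripheral blood mononuclear cells, IL-8 is assayed by ELISA at 24 h. DMSO serves as baseline for bidirectional curve fitting.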

A short description of experiment [4]: BSK_SAg_Proliferation: Cell Proliferation Assessment in the BioMAP Diversity Plus: SAg Assay (AID 2283095).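 Note: relative cell number as total protein by SRB absorbance in sub-confluent culture.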 The following applies: primary human HUVEC with PBMC. The procedure, abridged: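 Readout is SRB-stained protein (560 nm) in a primary human HUVEC and PBMC co-culture; sub-confluent cultures are read at 96 h. Activity is fitted bidirectionally using DMSO as baseline.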

The target in experiment [5] is human CYP1A1, CYP1A1 (gene 1543) (UniProt P04798). Put plainly: NVS_ADME_hCYP1A1: NovaScreen (NVS) CYP450-related Enzyme Activity (ADME) Assay for human CYP1A1 (AID 2283100; active = hit-call score of the fitted dose curve at least 0.9, where 1 is the maximum). The method, boiled down:
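Recombinant CYP1A1 with a fluorogenic substrate, cell-free, read 1 h after dosing; acetonitrile as negative control. Single-concentration screen at 10 uM in duplicate, then concentration-response up to 20 uM for chemicals meeting ~30% inhibition threshold.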

The target in experiment [6] is human CYP2D6, CYP2D6 (gene 1565) (UniProt P10635). Description: NVS_ADME_hCYP2D6: NovaScreen (NVS) CYP450-related Enzyme Activity (ADME) Assay for human CYP2D6 (AID 2283107; active = hit-call score of the fitted dose curve at least 0.9, where 1 is the maximum). The procedure, abridged: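 Cell-free assay using recombinant human CYP2D6 expressed in insect cells, with a fluorogenic substrate read after 1 h. Primary screen in duplicate at 10 uM; actives followed up in concentration series. Loss of signal fitted relative to acetonitrile.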

The target of experiment [7] is rat CYP2A1, Cyp2a1 (gene 24894) (UniProt P11711). Description: NVS_ADME_rCYP2A1: NovaScreen (NVS) CYP450-related Enzyme Activity (ADME) Assay for rat CYP2A1 (AID 2283114). The procedure, abridged: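 Recombinant rat CYP2A1, cell-free, fluorogenic substrate turnover read by fluorescence intensity 0.75 h after dosing. Primary screen at 10 uM in duplicate; actives rerun as concentration-response up to 20 uM; loss of signal versus acetonitrile control.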

For experiment [8], the target named is rat CYP2A2, Cyp2a2 (gene 24895) (UniProt P15149). Put plainly: NVS_ADME_rCYP2A2: NovaScreen (NVS) CYP450-related Enzyme Activity (ADME) Assay for rat CYP2A2 (AID 2283116; active = hit-call score of the fitted dose curve at least 0.9, where 1 is the maximum). The procedure, abridged:
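Cell-free recombinant rat CYP2A2 activity with fluorogenic substrate, fluorescence read 0.2 h after dosing. Chemicals screened at 10 uM in duplicate, hits then run in concentration-response up to 20 uM; signal loss versus acetonitrile baseline.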

Experiment [9] addresses rat CYP2C11, Cyp2c11 (gene 29277) (UniProt P08683). Description: NVS_ADME_rCYP2C11: NovaScreen (NVS) CYP450-related Enzyme Activity (ADME) Assay for rat CYP2C11 (AID 2283118; active = hit-call score of the fitted dose curve at least 0.9, where 1 is the maximum). The procedure, abridged:
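Cell-free recombinant rat enzyme with fluorescent substrate; readout 0.33 h after dosing, loss of signal versus acetonitrile control. Initial duplicate single-point at 10 uM; actives rerun in concentration series.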

The target in experiment [10] is rat CYP2C13, Cyp2c13 (gene 171521) (UniProt P20814). Description: NVS_ADME_rCYP2C13: NovaScreen (NVS) CYP450-related Enzyme Activity (ADME) Assay for rat CYP2C13 (AID 2283121; active = hit-call score of the fitted dose curve at least 0.9, where 1 is the maximum). The method, boiled down: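 Recombinant rat CYP2C13 with fluorogenic substrate, 0.75 h cell-free incubation; primary screen in duplicate at 10 uM, actives followed in concentration series. Fluorescence loss relative to acetonitrile control indicates inhibition.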

For experiment [11], the target named is human Acid Phosphatase 1 (ACP1), ACP1 (gene 52) (UniProt P24666). Description: NVS_ENZ_hACP1: NovaScreen (NVS) Enzymatic Assay for human Acid Phosphatase 1 (ACP1) (AID 2283136; active = hit-call score of the fitted dose curve at least 0.9, where 1 is the maximum). The method, boiled down:
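Recombinant enzyme expressed in Sf9 cells, tested cell-free; activity read by fluorescence with electrophoretic mobility shift separation of substrate and product, 1.5 h after dosing. Primary screen in duplicate at 25 uM, actives then run in concentration series; loss of signal versus DMSO.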

The target of experiment [12] is human AKT serine/threonine Kinase 1 (AKT1), AKT1 (gene 207) (UniProt P31749). Description: NVS_ENZ_hAKT1: NovaScreen (NVS) Enzymatic Assay for human AKT serine/threonine Kinase 1 (AKT1) (AID 2283138; active = hit-call score of the fitted dose curve at least 0.9, where 1 is the maximum). The procedure, abridged: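 Signal loss relative to DMSO, measured by fluorescence after electrophoretic separation of substrate and product, indicates inhibition of recombinant enzyme. Readings at 1 h; screening at 25 uM, follow-up curves up to 50 uM.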

Experiment [13] in a line: BSK_SAg_SRB: Viability Assessment in the BioMAP Diversity Plus: SAg Assay (AID 2283096).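 Note: cells read one day after compound addition; hits may be either gain or loss of signal compared with DMSO.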 The conditions noted are these: primary human HUVEC with PBMC. The method, boiled down: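 Endothelial/PBMC primary human co-culture; compound 24 h; fix 10% TCA, stain 0.1% SRB, A560; protein content as cytotoxicity proxy; bidirectional curve fit, DMSO = baseline.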
In experiment [14] the target is human CYP2B6, CYP2B6 (gene 1555) (UniProt P20813). Description: NVS_ADME_hCYP2B6: NovaScreen (NVS) CYP450-related Enzyme Activity (ADME) Assay for human CYP2B6 (AID 2283101; active = hit-call score of the fitted dose curve at least 0.9, where 1 is the maximum). The method, boiled down: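 Recombinant human CYP2B6 with fluorogenic substrate, read by fluorescence intensity 1 h after dosing. Primary screen in duplicate at 10 uM, actives followed in concentration series; signal loss relative to acetonitrile control.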

Another experiment relates to rat CYP3A1, gene 25642. Put plainly: NVS_ADME_rCYP3A1: NovaScreen (NVS) CYP450-related Enzyme Activity (ADME) Assay for rat CYP3A1 (AID 2283126; active = hit-call score of the fitted dose curve at least 0.9, where 1 is the maximum). The procedure, abridged: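 Cell-free recombinant CYP assay with fluorescent substrate, read 0.5 h after dosing. Screened at 10 uM in duplicate, hits at up to 20 uM in concentration-response; loss of signal versus acetonitrile baseline.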

Experiment [15] concerns the target rat CYP3A2, Cyp3a2 (gene 266682) (UniProt P05183). Put plainly: NVS_ADME_rCYP3A2: NovaScreen (NVS) CYP450-related Enzyme Activity (ADME) Assay for rat CYP3A2 (AID 2283128; active = hit-call score of the fitted dose curve at least 0.9, where 1 is the maximum). The procedure, abridged:
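Cell-free rat CYP3A2 enzyme assay with fluorescent substrate, read 0.5 h after dosing. Primary duplicate screen at 10 uM; actives run in concentration-response up to 20 uM, relative to acetonitrile baseline.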

In experiment [16] the target is human CYP2A6, CYP2A6 (gene 1548) (UniProt P11509). Put plainly: NVS_ADME_hCYP2A6: NovaScreen (NVS) CYP450-related Enzyme Activity (ADME) Assay for human CYP2A6 (AID 2283099; active = hit-call score of the fitted dose curve at least 0.9, where 1 is the maximum). The procedure, abridged: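 Recombinant human CYP2A6 expressed in insect cells, cell-free; fluorogenic substrate turnover read by fluorescence intensity 0.5 h after dosing. Primary screen 10 uM in duplicate, then concentration-response up to 20 uM; acetonitrile as negative control.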

Experiment [17] has as its target human CYP2C9, CYP2C9 (gene 1559) (UniProt P11712). Put plainly: NVS_ADME_hCYP2C9: NovaScreen (NVS) CYP450-related Enzyme Activity (ADME) Assay for human CYP2C9 (AID 2283108; active = hit-call score of the fitted dose curve at least 0.9, where 1 is the maximum). The method, boiled down:
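Cell-free assay of recombinant human CYP2C9 produced in Sf9 cells, with enzyme activity read by fluorescence intensity 0.75 h after compound addition. Loss of signal versus an acetonitrile negative control indicates inhibition. Primary screen used 10 uM in duplicate; actives were retested in concentration series.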

Values joined by “and” are separate entries in the source; they are usually repeats but may differ in a detail not shown here. Equal values may be shown once. Results filed as inconclusive are left out. Active and inactive are the calls of the source. Rule for the calls, unless noted: active = hit-call score of the fitted dose curve at least 0.9, where 1 is the maximum; inactive = score below 0.9.

Sequence of human CYP2B6, CYP2B6 (gene 1555) (P20813 whole entry, looked up): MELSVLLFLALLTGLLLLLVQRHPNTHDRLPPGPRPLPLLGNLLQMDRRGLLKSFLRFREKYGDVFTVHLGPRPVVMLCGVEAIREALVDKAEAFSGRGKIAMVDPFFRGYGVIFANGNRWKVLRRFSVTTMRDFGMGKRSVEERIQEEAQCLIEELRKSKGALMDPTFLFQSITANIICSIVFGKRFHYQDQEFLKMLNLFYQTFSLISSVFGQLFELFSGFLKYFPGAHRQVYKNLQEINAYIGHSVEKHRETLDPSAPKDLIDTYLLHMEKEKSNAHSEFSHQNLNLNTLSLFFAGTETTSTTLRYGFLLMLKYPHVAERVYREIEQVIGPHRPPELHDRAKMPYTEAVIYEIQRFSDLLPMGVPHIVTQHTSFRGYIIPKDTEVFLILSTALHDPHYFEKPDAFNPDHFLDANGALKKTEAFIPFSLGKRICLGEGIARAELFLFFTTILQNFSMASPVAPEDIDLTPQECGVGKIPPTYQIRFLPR
Sequence of human CYP1A1, CYP1A1 (gene 1543) (P04798 whole entry, looked up): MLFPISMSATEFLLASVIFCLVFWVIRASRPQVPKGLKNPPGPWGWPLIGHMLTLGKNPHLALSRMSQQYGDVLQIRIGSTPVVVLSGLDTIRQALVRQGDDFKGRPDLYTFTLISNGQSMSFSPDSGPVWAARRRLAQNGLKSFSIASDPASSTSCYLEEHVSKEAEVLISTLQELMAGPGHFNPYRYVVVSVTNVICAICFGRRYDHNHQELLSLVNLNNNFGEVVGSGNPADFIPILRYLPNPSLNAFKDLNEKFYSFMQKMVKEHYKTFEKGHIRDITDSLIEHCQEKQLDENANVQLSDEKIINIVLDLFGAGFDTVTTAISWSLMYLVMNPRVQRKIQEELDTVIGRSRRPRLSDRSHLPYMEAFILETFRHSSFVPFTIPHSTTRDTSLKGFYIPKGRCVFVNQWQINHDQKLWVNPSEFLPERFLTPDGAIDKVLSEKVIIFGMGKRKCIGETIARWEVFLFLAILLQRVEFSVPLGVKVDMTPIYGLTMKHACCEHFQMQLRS
Sequence of human CYP2C9, CYP2C9 (gene 1559) (P11712 whole entry, looked up): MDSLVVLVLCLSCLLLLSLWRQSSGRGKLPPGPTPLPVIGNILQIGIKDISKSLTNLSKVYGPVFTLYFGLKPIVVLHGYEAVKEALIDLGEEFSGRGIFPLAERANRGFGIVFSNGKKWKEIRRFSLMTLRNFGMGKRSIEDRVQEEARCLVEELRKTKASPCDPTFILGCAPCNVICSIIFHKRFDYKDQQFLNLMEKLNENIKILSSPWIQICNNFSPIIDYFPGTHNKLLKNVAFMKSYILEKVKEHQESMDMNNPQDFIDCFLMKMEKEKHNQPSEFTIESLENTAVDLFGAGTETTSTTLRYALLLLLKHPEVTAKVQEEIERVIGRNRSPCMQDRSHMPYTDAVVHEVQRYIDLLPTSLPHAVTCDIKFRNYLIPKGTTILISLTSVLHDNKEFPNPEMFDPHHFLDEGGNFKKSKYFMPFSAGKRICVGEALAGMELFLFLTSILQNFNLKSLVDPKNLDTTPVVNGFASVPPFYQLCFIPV
Sequence of human CYP2D6, CYP2D6 (gene 1565) (P10635 whole entry, looked up): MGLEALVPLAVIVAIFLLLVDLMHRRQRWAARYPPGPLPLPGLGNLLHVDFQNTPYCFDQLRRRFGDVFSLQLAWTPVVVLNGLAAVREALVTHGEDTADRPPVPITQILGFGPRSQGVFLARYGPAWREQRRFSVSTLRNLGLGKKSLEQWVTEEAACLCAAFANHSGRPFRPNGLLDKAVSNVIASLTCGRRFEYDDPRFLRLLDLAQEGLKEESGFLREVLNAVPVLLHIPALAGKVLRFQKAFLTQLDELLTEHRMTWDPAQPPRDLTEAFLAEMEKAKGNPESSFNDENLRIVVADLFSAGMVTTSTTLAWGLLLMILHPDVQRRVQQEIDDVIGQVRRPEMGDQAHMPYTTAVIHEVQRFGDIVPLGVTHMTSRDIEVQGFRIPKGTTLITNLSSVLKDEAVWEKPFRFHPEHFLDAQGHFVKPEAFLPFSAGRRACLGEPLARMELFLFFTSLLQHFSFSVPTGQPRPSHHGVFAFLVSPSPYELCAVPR
Sequence of rat CYP3A2, Cyp3a2 (gene 266682) (P05183 whole entry, looked up): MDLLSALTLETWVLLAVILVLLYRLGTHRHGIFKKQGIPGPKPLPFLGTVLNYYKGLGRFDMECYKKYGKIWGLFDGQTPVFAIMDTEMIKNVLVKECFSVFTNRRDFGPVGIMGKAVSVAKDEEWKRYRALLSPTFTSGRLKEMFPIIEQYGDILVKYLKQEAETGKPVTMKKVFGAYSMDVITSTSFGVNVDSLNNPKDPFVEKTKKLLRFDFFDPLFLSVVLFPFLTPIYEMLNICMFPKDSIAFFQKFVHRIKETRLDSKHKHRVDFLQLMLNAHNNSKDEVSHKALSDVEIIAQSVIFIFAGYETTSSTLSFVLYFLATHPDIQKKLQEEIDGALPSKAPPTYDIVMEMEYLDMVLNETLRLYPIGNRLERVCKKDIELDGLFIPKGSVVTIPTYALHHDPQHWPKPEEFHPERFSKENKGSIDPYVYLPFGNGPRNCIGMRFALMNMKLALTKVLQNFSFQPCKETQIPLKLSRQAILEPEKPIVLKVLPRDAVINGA
Sequence of rat CYP2C11, Cyp2c11 (gene 29277) (P08683 whole entry, looked up): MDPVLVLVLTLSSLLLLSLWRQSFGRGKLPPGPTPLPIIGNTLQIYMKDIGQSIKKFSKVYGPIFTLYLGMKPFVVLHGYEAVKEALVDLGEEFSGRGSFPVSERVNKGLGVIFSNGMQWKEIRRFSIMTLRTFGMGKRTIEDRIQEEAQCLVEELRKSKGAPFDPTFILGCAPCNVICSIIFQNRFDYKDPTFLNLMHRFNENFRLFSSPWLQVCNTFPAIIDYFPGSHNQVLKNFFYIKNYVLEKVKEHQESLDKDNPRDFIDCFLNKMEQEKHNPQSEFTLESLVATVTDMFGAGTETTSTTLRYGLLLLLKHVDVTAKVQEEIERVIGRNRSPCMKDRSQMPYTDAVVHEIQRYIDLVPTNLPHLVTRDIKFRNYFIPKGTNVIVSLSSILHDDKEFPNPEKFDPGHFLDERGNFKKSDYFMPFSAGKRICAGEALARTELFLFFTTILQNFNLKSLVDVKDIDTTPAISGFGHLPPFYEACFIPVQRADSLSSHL
Sequence of human CYP2A6, CYP2A6 (gene 1548) (P11509 whole entry, looked up): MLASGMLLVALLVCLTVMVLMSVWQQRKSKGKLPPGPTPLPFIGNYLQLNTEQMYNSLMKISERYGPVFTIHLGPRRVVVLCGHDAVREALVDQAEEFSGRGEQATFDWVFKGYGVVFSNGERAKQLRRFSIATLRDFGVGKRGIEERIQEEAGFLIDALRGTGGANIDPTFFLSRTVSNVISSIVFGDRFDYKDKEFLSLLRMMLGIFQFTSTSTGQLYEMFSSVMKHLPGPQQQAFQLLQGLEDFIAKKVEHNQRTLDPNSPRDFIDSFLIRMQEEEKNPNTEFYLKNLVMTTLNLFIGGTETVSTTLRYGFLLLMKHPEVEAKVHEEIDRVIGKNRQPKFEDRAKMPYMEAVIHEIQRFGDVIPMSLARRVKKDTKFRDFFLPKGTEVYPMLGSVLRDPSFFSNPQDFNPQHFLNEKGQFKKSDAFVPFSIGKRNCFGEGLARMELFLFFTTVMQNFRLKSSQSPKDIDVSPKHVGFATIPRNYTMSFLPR
Sequence of rat CYP2C13, Cyp2c13 (gene 171521) (P20814 whole entry, looked up): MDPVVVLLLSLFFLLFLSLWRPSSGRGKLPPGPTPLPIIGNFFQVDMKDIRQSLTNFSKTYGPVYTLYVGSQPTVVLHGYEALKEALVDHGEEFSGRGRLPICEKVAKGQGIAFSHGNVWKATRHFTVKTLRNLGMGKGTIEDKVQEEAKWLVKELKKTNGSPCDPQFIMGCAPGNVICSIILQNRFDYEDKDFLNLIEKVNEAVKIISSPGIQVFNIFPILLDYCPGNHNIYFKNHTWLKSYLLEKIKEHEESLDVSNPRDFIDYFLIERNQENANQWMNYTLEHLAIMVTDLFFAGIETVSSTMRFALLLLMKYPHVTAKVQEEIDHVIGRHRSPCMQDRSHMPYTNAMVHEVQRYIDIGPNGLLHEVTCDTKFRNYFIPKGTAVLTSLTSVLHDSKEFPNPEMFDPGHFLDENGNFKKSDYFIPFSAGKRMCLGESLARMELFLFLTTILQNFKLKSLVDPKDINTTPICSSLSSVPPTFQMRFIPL
Sequence of human AKT serine/threonine Kinase 1 (AKT1), AKT1 (gene 207) (P31749 whole entry, looked up): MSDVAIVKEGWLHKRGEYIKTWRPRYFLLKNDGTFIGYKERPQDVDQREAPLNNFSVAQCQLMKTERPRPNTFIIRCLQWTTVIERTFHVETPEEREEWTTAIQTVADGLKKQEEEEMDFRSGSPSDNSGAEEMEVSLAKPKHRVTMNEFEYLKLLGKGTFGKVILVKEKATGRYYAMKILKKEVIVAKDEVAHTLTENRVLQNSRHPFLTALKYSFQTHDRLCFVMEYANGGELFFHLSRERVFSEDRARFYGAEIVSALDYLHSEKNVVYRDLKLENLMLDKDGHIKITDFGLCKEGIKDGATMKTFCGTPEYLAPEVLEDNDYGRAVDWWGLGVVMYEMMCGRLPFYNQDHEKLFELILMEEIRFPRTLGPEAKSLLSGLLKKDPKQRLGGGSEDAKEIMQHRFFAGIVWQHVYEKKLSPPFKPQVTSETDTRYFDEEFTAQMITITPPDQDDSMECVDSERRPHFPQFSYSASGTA
Sequence of human Acid Phosphatase 1 (ACP1), ACP1 (gene 52) (P24666 whole entry, looked up): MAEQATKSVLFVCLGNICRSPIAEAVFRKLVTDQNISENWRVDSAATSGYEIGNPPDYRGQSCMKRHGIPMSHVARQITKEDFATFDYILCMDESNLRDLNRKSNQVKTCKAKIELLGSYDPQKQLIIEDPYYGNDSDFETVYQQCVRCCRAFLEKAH

What is called AC50 is the concentration giving half of the maximal activity seen. Regarding `COc1ccc2cc(S(=O)(=O)N[C@H](CC(=O)N[C@H](Cc3ccc(CN4[C@H](C)CCC[C@@H]4C)cc3)C(=O)N(C)C(C)C)c3ccc4c(c3)OCO4)ccc2c1`, the AC50 in experiment [1] was 35.2 µM (active); in [2], 14.6 µM (active); in experiment [3] it was 14.8 µM (active); in [4] it was 12 µM (active); in experiment [6], 0.305 µM (active). Besides, the outcome in experiment [5] was inactive.
Regarding `CC/C(=C(/CC)c1ccc(O)cc1)c1ccc(O)cc1`, the AC50 in experiment [1] was 31.9 µM (active); in experiment [2] it was 29.1 µM (active); in [3], 13.4 µM (active); in experiment [4], 11.8 µM (active); in [7] it was 8.99 µM (active); in experiment [8], 10.2 µM (active). Besides, the half-maximal activity concentration (AC50) was 1.95 µM (active) and 7.02 µM (active) in experiment [9]; 1.08 µM (active) and 3.79 µM (active) in experiment [10]. Further, the call in experiment [11] and in [12] was inactive.
With `O=c1c(-c2ccc(O)cc2)coc2cc(O)cc(O)c12`, the AC50 in experiment [1] is 29.7 µM (active); in experiment [2], 20 µM (active); in experiment [3], 20 µM (active); in experiment [13], 20 µM (active); in the experiment on rat CYP3A1, gene 25642, 8.92 µM (active) and 5.71 µM (active); in experiment [15] it was 995 nM (active) and 815 nM (active) and 5.56 µM (active). For the same compound, the outcome in experiment [14] was inactive.
For the compound `NCc1cccc(C2CCN(C(=O)c3ccc(C#Cc4ccccc4F)o3)CC2)c1`, the AC50 is 35.1 µM (active) in experiment [1]; 11.9 µM (active) in [2]; 15.8 µM (active) in experiment [3]; 17.9 µM (active) in experiment [16]; 7.2 µM (active) in [5]; 5.71 µM (active) in experiment [14]. The values for the concentration at half-maximal activity (AC50) in experiment [6] and in [17] were 6.76 µM (active) and 0.112 µM (active), respectively.
For the compound `CC(C)(O)c1ccc(CNC(=O)c2cccnc2Oc2ccc3nonc3c2)cc1`, the outcome in experiment [1], in experiment [2], in experiment [3], in experiment [13] and in experiment [12] was inactive. Further, the half-maximal activity concentration (AC50) in [17] is 13 µM (active).
Regarding `OC12N=C(c3ccccc3)SC1Cc1cc(Cl)ccc12` (centres undefined), the outcome in [1], in experiment [3] and in [13] was inactive. The AC50 was 28.6 µM (active) in experiment [2] and 3.9 µM (active) in [14].
For the compound `CN(C)c1ccc(C(=C2C=CC(=[N+](C)C)C=C2)c2ccc(N(C)C)cc2)cc1`, the AC50 in experiment [1] is 1.61 µM (active); in experiment [2] it was 5.83 µM (active); in experiment [3], 0.148 µM (active); in experiment [5], 2.02 µM (active); in experiment [14], 6.7 µM (active); in [6] it was 2.86 µM (active).
For `Clc1ccccc1C(c1ccccc1)(c1ccccc1)n1ccnc1`, the AC50 in [1] was 35.1 µM (active); in experiment [2], 33.1 µM (active); in experiment [3], 11.6 µM (active); in [5], 2.68 µM (active); in experiment [6], 3.72 µM (active); in experiment [17], 0.585 µM (active). In experiment [16], the result was inactive.
On to `O=c1ccc2ccccc2o1`, for which the result in experiment [1], in experiment [2], in [3] and in experiment [13] was inactive.
